Results as given in PubChem BioAssay AID1159580 (chemical genetic matrix, 2015).
Where “and” joins values, the source holds several entries; their conditions need not be identical. Identical values can stand only once. In all, about 5,500 compounds went through this assay and about 2,000 (36%) were called active. Another 18% or so got no clear call; they are omitted. No stated cut-off is given here; in the data, active means normalized growth mostly below about 0.91 (no sharp cut-off); inconclusive means no clear call, values can overlap the other calls; inactive means mostly above about 0.92. Some of the results follow.

Assay: chemical genetic growth profiling, strain panel (AID 1159580);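 further: tested at 20 µM; growth read once vehicle control cultures reached saturation at 30 °C; 1 = growth at the plate median or of vehicle wells; lower values mean less growth of the strain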
Details: S. cerevisiae deletion strains, growth OD

Measured: normalized growth

C[C@](N)(Cc1ccc(O)cc1)C(=O)O
inactive: locus YAL021C, strain ccr4, hits give low values 1 | locus YAL026C, strain drs2, hits give low values 0.999 | locus YAL030W, strain snc1, hits give low values 0.998 | locus YBL061C, strain skt5, hits give low values 0.993 | locus YBR009C, strain hhf1, hits give low values 0.993 | locus YBR023C, strain chs3, hits give low values 0.996 | locus YBR171W, strain sec66, hits give low values 0.998 | locus YBR231C, strain swc5, hits give low values 1 | locus YBR279W, strain paf1, hits give low values 1 | locus YCL011C, strain gbp2, hits give low values 1 | locus YCL016C, strain dcc1, hits give low values 0.986 | locus YCL061C, strain MRC1, hits give low values 1 | locus YCL069W, strain vba3, hits give low values 0.997 | locus YCR088W, strain abp1, hits give low values 0.99 | locus YDL005C, strain med2, hits give low values 0.989 | locus YDL040C, strain nat1, hits give low values 0.991 | locus YDR001C, strain nth1, hits give low values 0.986 | locus YDR069C, strain doa4, hits give low values 1 | locus YDR137W, strain rgp1, hits give low values 0.991 | locus YDR159W, strain sac3, hits give low values 0.991 | locus YDR195W, strain ref2 0.971 | locus YDR297W, strain sur2, hits give low values 0.996 | locus YDR334W, strain swr1, hits give low values 0.997 | locus YDR335W, strain msn5, hits give low values 0.995 | locus YDR392W, strain spt3, hits give low values 0.923 | locus YEL003W, strain gim4, hits give low values 1 | locus YEL037C, strain rad23, hits give low values 0.999 | locus YEL061C, strain CIN8 (second series), hits give low values 0.992 | locus YER015W, strain faa2, hits give low values 1 | locus YER016W, strain bim1, hits give low values 0.993 | locus YER111C, strain swi4, hits give low values 1 | locus YER155C, strain BEM2 (second series), hits give low values 0.983 | locus YFR010W, strain ubp6, hits give low values 1 | locus YGL167C, strain pmr1, hits give low values 0.994 | locus YGL173C, strain kem1, hits give low values 1.01 | locus YGL227W, strain vid30, hits give low values 0.992 | locus YGL240W, strain doc1, hits give low values 1.01 | locus YGL253W, strain hxk2, hits give low values 0.999 | locus YHR013C, strain ard1, hits give low values 0.954 | locus YHR027C, strain rpn1, hits give low values 0.997 | locus YHR030C, strain SLT2, hits give low values 1.03 | locus YHR079C, strain IRE1, hits give low values 1.04 | locus YHR142W, strain chs7, hits give low values 1.01 | locus YJL092W, strain hpr5, hits give low values 0.998 | locus YJL095W, strain BCK1 (second series), hits give low values 0.997 | locus YJL095W, strain BCK1, hits give low values 1.05 | locus YJL115W, strain asf1, hits give low values 0.99 | locus YJL129C, strain trk1, hits give low values 1.01 | locus YJL154C, strain vps35, hits give low values 1 | locus YJL164C, strain tpk1, hits give low values 0.999 | locus YJL166W, strain qcr8, hits give low values 1 | locus YJL187C, strain SWE1, hits give low values 0.999 | locus YJR066W, strain TOR1, hits give low values 1.01 | locus YKL160W, strain elf1, hits give low values 1.01 | locus YKR026C, strain gcn3, hits give low values 0.98 | locus YKR091W, strain srl3, hits give low values 0.992 | locus YLL001W, strain dnm1, hits give low values 1.01 | locus YLL026W, hits give low values 0.996 | locus YLL041C, strain sdh2, hits give low values 0.997 | locus YLR027C, strain aat2, hits give low values 1 | locus YLR113W, strain HOG1, hits give low values 1.01 | locus YLR221C, strain rsa3, hits give low values 0.997 | locus YLR258W, strain gsy2, hits give low values 0.993 | locus YLR262C, strain YPT6 (second series), hits give low values 1.01 | locus YLR320W, strain mms22, hits give low values 1.01 | locus YLR342W, strain FKS1, hits give low values 0.998 | locus YLR357W, strain rsc2, hits give low values 0.982 | locus YLR370C, strain arc18, hits give low values 1 | locus YLR384C, strain iki3, hits give low values 0.994 | locus YML120C, strain ndi1, hits give low values 1.03 | locus YMR058W, strain fet3, hits give low values 1 | locus YMR125W, strain sto1, hits give low values 0.995 | locus YMR129W, hits give low values 0.986 | locus YMR205C, strain PFK2, hits give low values 0.984 | locus YMR231W, strain pep5, hits give low values 0.999 | locus YNL071W, strain lat1, hits give low values 1.01 | locus YNL183C, strain NPR1, hits give low values 1.02 | locus YNL209W, strain ssb2, hits give low values 1.01 | locus YNL248C, strain rpa49, hits give low values 1.02 | locus YNL322C, strain KRE1 (second series), hits give low values 0.986 | locus YNR049C, strain mso1, hits give low values 0.989 | locus YOR001W, strain rrp6, hits give low values 1 | locus YOR070C, strain gyp1, hits give low values 0.988 | locus YOR080W, strain dia2, hits give low values 0.99 | locus YOR083W, strain WHI5, hits give low values 1.01 | locus YOR106W, strain vam3, hits give low values 1 | locus YOR231W, strain MKK1, hits give low values 1.05 | locus YOR265W, strain rbl2, hits give low values 0.999 | locus YOR270C, strain vph1, hits give low values 1.01 | locus YOR290C, strain snf2, hits give low values 0.926 | locus YPL051W, strain arl3, hits give low values 1.01 | locus YPL078C, strain atp4, hits give low values 1.01 | locus YPL106C, strain sse1, hits give low values 0.993 | locus YPL240C, strain hsp82, hits give low values 1.01 | locus YPL256C, strain CLN2, hits give low values 1.05

CC(N)(Cc1ccc(O)cc1)C(=O)O (stereo not drawn)
inactive: locus YAL013W, strain DEP1, hits give low values 1.03 | locus YAL040C, strain CLN3, hits give low values 0.969 and 1.01 | locus YCL061C, strain MRC1 (second series), hits give low values 0.991 and 1.01 | locus YDR150W, strain NUM1, hits give low values 1 | locus YDR363W, strain ESC2, hits give low values 1 and 1.03 | locus YER002W, strain NOP16, hits give low values 0.984 and 1 | locus YGR078C, strain PAC10, hits give low values 1.02 | locus YGR229C, strain SMI1, hits give low values 1.03 | locus YJR075W, strain HOC1, hits give low values 1.02 | locus YMR263W, strain SAP30, hits give low values 1.01 | locus YNL128W, strain TEP1, hits give low values 0.984 | locus YNL153C, strain GIM3, hits give low values 0.998 and 1.02 | locus YNL175C, strain NOP13, hits give low values 0.97 and 1.01 | locus YNL197C, strain WHI3, hits give low values 0.975 and 0.984 | locus YNL224C, strain SQS1, hits give low values 1.01 and 1 | locus YNL322C, strain KRE1, hits give low values 1.03 | locus YOR083W, strain WHI5 (second series), hits give low values 0.974 and 1 | locus YPL055C, strain LGE1, hits give low values 1.01 and 1.02
